# According to PubChem BioAssay AID651678 (Sanford-Burnham Center for Chemical Genomics, 2012):
# Some of the results follow. A number with no mark means an inactive call. Calls of active or inactive are those of the source. Rule as the data show it: active = inhibition mostly above about 35% (no sharp cut-off); inactive = mostly below about 32%.
# Target: Sentrin-specific protease 1 (Homo sapiens) (UniProt Q9P0U3)
# Assay: retest of SENP1 SUMO protease blockers – biochemical, FRET endpoint, single concentration, confirmation (AID 651678);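 also: 0% = enzyme with DMSO and 100% = no enzyme control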
# Conditions: recombinant SENP1, CyPet-SUMO1-YPet FRET cleavage; at 10 µM; hits give high values
# Sentrin-specific protease 1 (Homo sapiens), sequence (Q9P0U3 419-644 limits assumed): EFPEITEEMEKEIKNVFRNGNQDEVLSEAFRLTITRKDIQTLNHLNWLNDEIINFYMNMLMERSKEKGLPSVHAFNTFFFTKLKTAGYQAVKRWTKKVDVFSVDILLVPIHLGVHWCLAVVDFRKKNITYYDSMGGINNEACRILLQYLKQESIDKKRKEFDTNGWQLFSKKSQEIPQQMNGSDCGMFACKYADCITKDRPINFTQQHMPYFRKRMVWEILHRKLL
row,Structure (SMILES),inhibition
1,O=C1C=C(c2cccc(Cl)c2O)C[C@@H](c2ccc(F)cc2)C1,94.1% (active)
2,CCOC(=O)C1CCN(c2ncnc3c2c(-c2ccccc2)cn3-c2ccc(C)cc2)CC1,6.42%
3,c1coc(-c2nc3nc4ccccc4n3nc2-c2ccco2)c1,19.4%
4,O=C1CC[C@@H]2CC3(C[C@@H]4CCN1[C@H]24)Nc1cc([N+](=O)[O-])ccc1NC3=NC1CCCCC1 (stereo not given in full),21.6%
5,COc1ccc(N2C(=O)C3C(C2=O)C(C(=O)c2ccccc2)N2CCCC32)cc1 (stereo not given),36.9% (active)
6,O=C(CCN1C(=O)/C(=C/c2cccs2)SC1=S)NNC(=O)c1cccc(O)c1,66.9% (active)
7,CCCCCn1nnnc1-c1nc2cc3ccccc3cc2[nH]c1=O,84.5% (active)
8,Cc1ccc(C(=O)N/N=C\c2cc(Br)c(Br)o2)cn1,11.3%
9,COc1cc(/C=C2\CCCc3c2nc2ccccc2c3C(=O)O)cc(Cl)c1O,97.5% (active)
10,Cc1ccc2c(c1)nnc1nnc(SCC(=O)O)n12,71.8% (active)
11,Fc1cccc(Cc2c(-c3cccc(Cl)c3)nc3ccc(Br)cn23)c1,4.53%
12,O=C1/C(=C/c2coc3ccc(O)cc3c2=O)SC(=S)N1c1ccccc1,3.85%
13,Cc1cccc(C)c1Nc1c(-c2ccccc2O)nc2ncccn12,16.2%
14,N/C(=N\OC(=O)N1c2ccccc2Sc2ccccc21)c1ccc(Br)cc1,-2.12%
15,CC(=O)c1cccc(-c2cnc3c(NC=O)cc(-c4ccc(N(C)C)cc4)cn23)c1,57.9% (active)
